Experimental data: PubChem BioAssay AID602140 (NMMLSC, 2011)
The list shows a part of the results. The source made the active and inactive calls. How the calls were made is not given here.

The compounds below were run on Botulinum neurotoxin type F light chain protease (Clostridium botulinum) (assay: inhibition of botulinum toxin F LC protease – biochemical, flow cytometry, cherry pick 1, confirmation (AID 602140)). Details: multiplex microsphere protease cleavage assay, at 10 µM, stronger effect = higher value.

Row | SMILES | inhibition
1 | COc1ccc(C(=O)Nc2nc(-c3ccc(OC)cc3)c(-c3ccc([N+](=O)[O-])cc3)s2)cc1 | 4% (inactive)
2 | COCCn1nnnc1C(c1cc2ccc(OC)cc2[nH]c1=O)N1CCc2ccccc2C1 (centres undefined) | -9.6% (inactive)
3 | COc1ccc(N(CC(=O)NCCSCc2cccc(Cl)c2)S(C)(=O)=O)cc1 | -2.3% (inactive)
4 | Cc1ccc2[nH]cc(CCNC(=O)C3CCCCC3)c2c1 | 0.6% (inactive)
